Here are results for 104 molecules from ChEMBL document CHEMBL4513216, “Probing the Open Global Health Chemical Diversity Library for Multistage-Active Starting Points for Next-Generation Antimalarials” (ACS Infect Dis, 2020).

In all, about 69,000 compounds went through this assay and about 8,600 (12%) showed an effect of 50% or more. For the sample, strong results were picked, then their nearest neighbours and some compounds at random.

In this experiment the test system is Plasmodium berghei. Nature of the experiment: Screen against P. berghei liver stage (PbLuc), transformed with Luciferase, at 10uM. The experiment is classed as functional, HepG2. The note with it: tested at 10 uM.
With `CCOCC(=O)N1CCCC2(CCN(c3ccccc3)C2=O)C1` (centres undefined), the INHIBITION is recorded as 33.4%. `CCc1nc(Cn2nc(COC)oc2=O)cs1`: the INHIBITION is 49.9%. Regarding `Cc1nc(NCCc2ccccc2)cc(C(=O)N2CCOCC2)n1`, the INHIBITION was determined as 38.5%. For `Fc1ccccc1CN1CCCC2(CCN(c3ncccn3)CC2)C1` the value was 30.3%; for `CCc1cccc2cc(CN)c(=O)[nH]c12`, 10.365%. `CCNC(=O)c1ncn2c1CN(C)S(=O)(=O)c1ccccc1-2`: the INHIBITION is given as -1.53%.

Consider `OC(COCc1cccs1)Cn1cc(-n2cccc2)cn1` (centres undefined), for which the INHIBITION is 8.46%.

For the molecule `OC(c1ccccc1)c1cn(C2CCN(Cc3nccs3)CC2)nn1` (centres undefined), the INHIBITION is listed as 18.5%. Take `CCN1CC2(CC1=O)CN(C(=O)c1cccs1)CCN(C(=O)N(C)C)C2` (centres undefined): the INHIBITION worked out at 71%. Next, `Cc1ccc(SCCN(C)C(=O)c2cn(CCN)nn2)cc1`: -122%; `Cc1cnc2n(c1=O)C(CC(=O)NCc1ccc(Cl)cc1)CS2` (centres undefined): 61.2%; `COc1cccc(CCC2CCCN(C(=O)c3cnccn3)C2)c1` (centres undefined): 81.1%. On to `CC(CNC(=O)c1ccc(Cl)cc1F)N1CCN(C)CC1` (centres undefined), for which the INHIBITION amounted to 25%. In the case of `Cc1nc(C(C)C)sc1C(=O)NCCn1ccnc1`, the INHIBITION stood at 29.8%. As to `COc1cc(OC)cc(C2(O)CCN(Cc3ncc(C)o3)CC2)c1`, the INHIBITION worked out at 50.9%. For `CCOC(=O)Cn1cccc(S(=O)(=O)N2CCCC2)c1=O` the value was -2.92%. For `CCN1CC(Oc2ccc(Cl)cc2)=NC(SCC(=O)c2ccccc2)=N1` the value was 55.5%. `CC(C)NC(=O)CC1(Cn2cnnn2)CCCCC1`: the INHIBITION is recorded as 35.8%. For `CN(C)c1cc(C(=O)N2CCCCC2Cn2cccn2)ccn1` (centres undefined) the value was 17.5%; for `CC(C)CN1CC(c2nc(-c3ccsc3)c[nH]2)CC1=O` (centres undefined), 53.3%.

Take `O=C(NCCc1cccnc1)Nc1cc(C(F)(F)F)c[nH]c1=O`: the INHIBITION is on record as -12.6%. Next, `CC(C)c1nnc2ccc(N3CCC(C(=O)NC4CC4)CC3)nn12`: -18.9%; `COC(CNC(=O)C1CC1)c1ccc(C)s1` (centres undefined): 20.4%; `Cc1ccc(OCC(O)CN2CCC(Cn3cc(C)cn3)CC2)cc1` (centres undefined): 33.3%.

With `COc1ccc(C2(NC(=O)C3CC(=O)N(C)C3)CCCC2)cc1` (centres undefined), the INHIBITION is 26%. With `Cc1cnc(N2CCC3(CC2)COCCN(C(C)C)C3)nc1`, the INHIBITION is listed as 12.2%.

For `COC(=O)CCN(C)Cc1cc(Br)cs1`, the INHIBITION is 60.2%.

For `C[C@@H]1CN(Cc2ccncc2)C[C@@]1(O)C1CC1`, the INHIBITION is given as 3.19%. Next, `COc1ccc(NC(=O)CSc2nc(C)cc(C)n2)cn1`: -5.69%; `CC1CN(C)CCN1CC(=O)NCCOc1cccc(F)c1` (centres undefined): 22.007%; `Cc1nc(CN(C)C2CCN(Cc3nc4ccccc4s3)C2)no1` (centres undefined): 60%. Consider `CC(C)CNc1nc2c(cc1C(=O)NCC1CC1)CCNCC2`, for which the INHIBITION is 94.5%. For the molecule `CC(C)(C)c1nc(C(C)(C)NC(=O)C2CC(=O)N(CC3CC3)C2)no1` (centres undefined), the INHIBITION is reported as -17.6%.

As to `COc1ccc(C[C@H]2CNCC[C@@H]2OCC2CC2)cc1`, the INHIBITION came to -51.6%. In the case of `O=C(O)Cn1ccc(=O)c2cc(F)ccc21`, the INHIBITION is on record as 25.3%.

Take `COCCNC(=O)Cn1c(-c2cccc(F)c2)nc(C)c(CCO)c1=O`: the INHIBITION is 7.22%. In the case of `Cn1cnc2c1CCN(c1ccnc(-c3ccccc3)n1)C2`, the INHIBITION is on record as 61.2%. In the case of `CC(C)NC(=O)N1CC(=O)c2sc(NC3CCCCC3)nc2C1`, the INHIBITION is reported as -16.7%. For `CN(Cc1ccco1)C[C@H]1OC[C@@H]2CCN(Cc3cccnc3)C[C@@H]21`, the INHIBITION turned out to be 41.4%. For `Cc1nc(CN2CCC3(CCN(c4cnn(C)c4)C3=O)C2)cs1` (centres undefined), the INHIBITION came out at -17.2%. With `CS(=O)(=O)c1ccc(OCCCN2CCc3cncnc3C2)cc1`, the INHIBITION was determined as 31.2%. As for `CCNC(=O)C(C)NC(=O)Nc1ccccc1SC(F)(F)F` (centres undefined), the INHIBITION is reported as 65%. As to `c1cnnc(N[C@@H]2CC[C@@H]3CN(Cc4ccc5cc[nH]c5c4)C[C@@H]32)c1`, the INHIBITION is -4.68%. Regarding `CCC(C)NS(=O)(=O)c1ccc(C=Cc2onc(C)c2NC(C)=O)cc1` (centres undefined), the INHIBITION amounted to -9.55%. Next, `COc1ccc(COCC(=O)N2CCCC(n3cncn3)C2)cc1` (centres undefined): -9.76%. As for `O=C(CC1CC1)N1CCC2(CC1)CN(c1ncccn1)CCO2`, the INHIBITION amounted to 50%.

Regarding `Cc1cnc(CN(C)C2CCN(CC(=O)Nc3nncs3)C2)o1` (centres undefined), the INHIBITION is on record as 20.9%. For the molecule `CCCC(=O)NCC1CCCN(Cc2cc(C)c(C)o2)C1` (centres undefined), the INHIBITION is reported as 54.4%. With `O=C(c1cncs1)N1CCC(Cc2cnc3[nH]ccc3c2)CC1`, the INHIBITION is given as 64.1%.

For the molecule `COc1ccc2cccc(CC(=O)NCCCc3n[nH]c(C)n3)c2c1`, the INHIBITION was found to be -6.97%. Next, `O=C(c1ccnnc1)N1C[C@H]2CCC[C@@]2(COCC2CCOCC2)C1`: 43.8%; `O=C(NC1CC1)C1=CC2(CCN(CC3CC3)CC2)c2ccccc21`: 37.1%.

On to `c1cc(-c2nc(C3CCN(Cc4ccsc4)CC3)no2)ccn1`, for which the INHIBITION was 50.8%. As to `Cc1n[nH]c(C)c1CC(=O)NCCc1ccccc1`, the INHIBITION is on record as 52.5%. Take `Cc1nonc1-c1nc(C(C)C)nn1-c1ccc2c(c1)OCO2`: the INHIBITION was found to be 82%. Consider `CNC(=O)CN1CCOCC2(C1)CN(C(=O)CC(C)C)CCO2` (centres undefined), for which the INHIBITION worked out at -3.52%.

In the case of `c1cnc2nc(N3CCCC3c3nnc4n3CCCCC4)ccc2n1` (centres undefined), the INHIBITION is given as 58.7%.

For the molecule `CO[C@H]1CN(C(=O)c2ccc3oc(C)cc3c2)CC[C@@]12CCCO2`, the INHIBITION amounted to 21.6%.

Regarding `O=C(N[C@@H]1CCC[C@@H](N2CCCC2)[C@@H]1O)c1cc2ccccc2[nH]1`, the INHIBITION is listed as 48.4%. `O=c1[nH]c(NCCCO)nc2c1C1(CCCC1)Cc1ccccc1-2`: the INHIBITION worked out at 64%. Next, `Cc1ncsc1CCN(C)C(=O)c1ccc(Cn2cnnn2)cc1`: -0.448%; `O=C(c1cnccn1)N1C[C@H]2CC[C@@H](C1)N(C(=O)CCc1ccsc1)C2`: -69.6%; `Cc1cc(NCc2ccc(CS(N)(=O)=O)cc2)nc(C)n1`: 11.8%. For `CS(=O)(=O)N1C[C@H]2CCC[C@@]2(COc2ccccn2)C1`, the INHIBITION stood at 33%. With `CCOCCNC(=O)c1ccc(OC)cc1I`, the INHIBITION was 14.4%. In the case of `Cn1c(C(=O)N(CC(N)=O)C2CCCC2)cc(Cl)c1Cl`, the INHIBITION is reported as -25.6%. Consider `Cc1cccc2c1NC1(CCOCC1)NC2=O`, for which the INHIBITION is given as 48%. For `CC(Nc1nccc(CCC(F)(F)F)n1)c1nc(-c2ccccn2)no1` (centres undefined) the value was 21.2%; for `O=C(NS(=O)(=O)c1cnn(-c2ccccc2F)c1)c1ccoc1`, -17.4%; for `CO[C@H]1CNC[C@@H]1NC(=O)c1cc(C)nc2ccc(C)cc12`, -100%. For `Cc1cccc(N2CCC(N3CCCC4(CN(C)C(=O)O4)C3)CC2)c1C` (centres undefined), the INHIBITION turned out to be 36.7%. Next, `CCS(=O)(=O)c1ccc2oc([C@H]3CCN(Cc4cccnc4)C3)nc2c1`: 19.8%. As to `CC(C(=O)NCc1ccc(N2CCNC(=O)C2)cc1)n1cncn1` (centres undefined), the INHIBITION was 27.1%. `Cc1occc1CNC(=O)C1CCN(C(=O)OC(C)(C)C)C1` (centres undefined): the INHIBITION was -2.27%. In the case of `Cc1cc(CN(CCO)c2ccc(Br)cc2)on1`, the INHIBITION is 13.8%.

As for `Cc1cnc(CCNC(=O)C2CN(C(=O)Cc3ccc(F)cc3)C2)s1`, the INHIBITION came out at -3.15%. For `CCS(=O)(=O)N1CCC2(COCc3cnc(N4CCOCC4)nc32)C1` (centres undefined) the value was -50.9%; for `O=C(c1cccc(O)c1)N1CCC2(CCN2c2ncccn2)C1` (centres undefined), 27.7%; for `c1ccc(-c2nc3c(c(NCc4nnc5n4CCC5)n2)CCNC3)cc1`, 39.4%. With `CCN(CC)C(=O)CCc1c(C)nc2cc(O)nn2c1C`, the INHIBITION worked out at 34.7%.

Turning to `Fc1ccccc1CNc1ccnc(C2CCNCC2)c1`, the INHIBITION is reported as 26.7%.

Consider `Cc1ccc(N2CCc3ncnc(C)c3CC2)nn1`, for which the INHIBITION is 35.8%. `Cc1n[nH]c(C)c1NC(=O)CN1CCc2c(nc(C(C)C)n2C)C1`: the INHIBITION was found to be -2.48%. With `Cc1cc(C(=O)NC2=NCCS2)c(C)n1-c1ccccn1`, the INHIBITION turned out to be 42.1%. For `CCCc1n[nH]c(C2CN(C(=O)c3cc(C4CC4)on3)CCO2)n1` (centres undefined) the value was 14%; for `c1cc(-c2ccc3c(c2)CCC32CCN(c3nncs3)CC2)co1`, 24.9%; for `CN(CCc1ccncc1)CC1CCCN1c1cccnn1` (centres undefined), -69.3%. Next, `c1cnc(N2CCC3(CCCN(CC4CCCCC4)C3)C2)cn1` (centres undefined): 63%. Turning to `O=C1CC[C@@H]2[C@@H](CCN2C(=O)c2ccsc2)N1CC1CC1`, the INHIBITION was 47.8%. For `O=C1CC2(CCCC2)CN1CCOc1ccc(F)cc1` the value was -144%; for `Cc1cccc(-n2nnnc2C(C)(C)Nc2ccccc2C)c1`, 39.1%. Next, `O[C@@H]1CN(Cc2cccnc2)C[C@H]1Oc1ccccc1`: 26.8%. For `Cc1cc(N2CCCN(C(=O)Cc3cc(F)cc(F)c3)CC2)ccn1` the value was 28.7%; for `Cc1nc2c(c(NCc3ccccc3)n1)CCN(C(=O)NC(C)C)CC2`, 66.1%. `CC(C)Oc1ncc(C(=O)N2CCC(CC(N)=O)CC2)cc1Cl`: the INHIBITION worked out at 16.9%.

`CCc1n[nH]c(C2CN(C(=O)c3cc(C4CC4)on3)CCO2)n1` (centres undefined): the INHIBITION was determined as -3.58%.

As to `O=C(NC1CCCc2c1[nH]c1ccc(F)cc21)c1n[nH]c2c1CCC2` (centres undefined), the INHIBITION is given as 61.2%.

For the molecule `Cc1noc(-c2ccc(N3CCN(Cc4ncccc4C)CC3)nc2)n1`, the INHIBITION worked out at 17.1%. For the molecule `Cc1nc(N)ncc1C(=O)N1CCCC(CCc2ccccc2F)C1` (centres undefined), the INHIBITION stood at 43.9%. Next, `CS(=O)(=O)c1cccc(C(N)c2ccc(Cl)cc2)c1` (centres undefined): -53.2%.

`COCc1cnc2n1CCN(C(=O)c1cnc3ccccc3c1)C2C` (centres undefined): the INHIBITION is 11.3%. As to `Cc1cccnc1NC(=O)NCc1ccc(N2CCNC(=O)C2)cc1`, the INHIBITION is listed as 21.7%. On to `Cc1cc(NC(=O)NCC(CC(C)C)N2CCOCC2)n(C)n1` (centres undefined), for which the INHIBITION stood at -0.113%. Take `Cc1cccc(CN2C[C@@H]3OCCN(CC(=O)N(C)C)[C@@H]3C2)c1`: the INHIBITION is 39.4%.
